HCMV antiviral = inhibitors of human cytomegalovirus | hit rate 4.5% among 410,000 | AID 1259415 | HFF cells, HCMV-luciferase reporter, 72 h; hits give low values | activity change, negative = inhibition, % at 57.5 µM; in the data active = activity change below about -60%; inconclusive = no clear call, values can overlap the other calls; inactive = above about -39%
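HFF cells seeded 16 h at 37C, treated with compounds, infected with luciferase-reporter HCMV at MOI 1 PFU/cell; luciferase read at 72 h post infection, normalized to buffer-only and Salinomycin controls.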
HCV inhibitor = inhibitors of hepatitis C virus infection; Huh7.5.1 HCVcc-Cre infection, luciferase reporter, 44 h; Potency, µM (doses to about 41.8 µM), most hits filed as inhibitors; hit rate 3.4% among 340,000; AID 651820; active = well fitted inhibition curve with a large enough effect; inconclusive = small, poorly fitted or top-dose-only effect, or another doubt; inactive = no such curve, though single readings can be large or run the other way
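Luciferase read-out (15 sec integration) after a 15 min room-temperature substrate step quantifies HCVcc-Cre infection. Cells, 1,000 per well, had compound added 4 h post-plating, then virus at ~0.5 moi, and were cultured 44 h.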
VACV Venus inh = inhibitors of vaccinia virus (Venus reporter); Vaccinia virus Venus reporter expression, fluorescence; Potency, µM (series often up to 36.5 µM), usual class: inhibitors; hit rate 0.46% among 330,000; calls by dose curve; tested in A549 cells; also: nearly all actives have a fitted effect of over 30% in size
VACV mCherry inh = inhibitors of vaccinia virus infection (mCherry reporter signal) | Vaccinia virus mCherry reporter infection, fluorescence | Potency, µM (doses to about 36.5 µM), most hits filed as inhibitors | hit rate 0.63% among 310,000; calls by dose curve; tested in A549 cells; also: nearly all actives have a fitted effect of over 35% in size
FMDV inh = antivirals against foot and mouth disease virus | FMDV antiviral cell-based qHTS | Potency, µM (highest dose often 57.9 µM), hits mostly inhibitors | hit rate 1.2% among 410,000 | AID 1159524; calls by dose curve; tested in HEK293T cells; also: read-out not given here; nearly all actives have a fitted effect of over 45% in size
Numbers stand for hits; i = inactive; ? = inconclusive; nt = no result given; [ ] = another dose, or the depositor's remark. Most compounds without a hit are left out; they make up all but 7.3% or so of the library.

SMILES | HCMV antiviral | HCV inhibitor | VACV Venus inh | VACV mCherry inh | FMDV inh
O=Cc1ccc(/C=C2\C=Cc3ccccc32)cc1 | nt | nt | i | i | nt
CCOc1ccc(OCC(=O)NCCS(=O)(=O)N2CCN(c3ccccc3F)CC2)cc1 | i | nt | i | i | i
Cc1ccc2c(c1)[C@H]1[C@H](CO2)[C@H](c2ccccc2)[C@]2(C)C(=O)Nc3ccccc3C(=O)N12 | -76 | i | i | ? | i
Cc1cccc(-c2nc(CSCC(=O)N3CCN(c4ccccc4)CC3)c(C)o2)c1 | i | nt | i | i | ?
O=C(Nc1ccc2ccccc2c1)C(=O)c1ccccc1F | i | nt | nt | nt | nt
COc1cc2c(cc1NC(=O)c1cccc(S(=O)(=O)N(C)C)c1)oc1ccccc12 | i | 1.4µM | ? | ? | i
N#Cc1ccc(CN2CCN(C(=O)c3ccc(S(=O)(=O)N4CCCCCC4)cc3)CC2)cc1 | -78 | 7.9µM | nt | nt | 14µM
COc1ccccc1NS(=O)(=O)c1ccc(C(=O)N2CCN(c3ccccn3)CC2)cc1 | i | 11µM | i | ? | ?
Cc1cc(NC(=O)CCSc2nc(-c3ccco3)cc(C(F)(F)F)n2)no1 | i | ? | i | i | i
Oc1c(C(c2ccccc2F)N2CCN(c3ccccc3F)CC2)sc2nc(-c3ccco3)nn12 (stereo unspecified) | i | nt | i | i | i
COc1ccc(C(C#N)=C2C=CC(=NO)C=C2)cc1 | i | ? | i[7.34 µM] | i[7.34 µM] | i
Cc1cc(C)n2nc(-c3sccc3-n3cccc3)cc2n1 | i | i | i | nt | ?
COc1ccc(-[n+]2c(-c3ccccc3)cc(-c3ccc(C)cc3)cc2-c2ccccc2)cc1 | -94 | ? | ? | ? | ?
COc1ccc(OC)c(-c2cc(C(=O)Nc3cccc(Cl)c3C)no2)c1 | i | nt | i | i | i
Cc1ccc2ccc3ccc(C)nc3c2n1 | -94 | 0.32µM | i | i | i
O=C(COc1ccc(Cl)cc1)Nc1ncc([N+](=O)[O-])s1 | -61 | ? | 10µM | 11µM | i
CCOc1cc(CNC2CCCC2)ccc1OCc1ccccc1Cl | i | 3.2µM | nt | nt | ?
Cc1cc2cc(C(c3nnnn3C3CCCC3)N(Cc3cccnc3)Cc3ccco3)c(=O)[nH]c2cc1C (stereo unspecified) | -66.5 | i | i | i | ?
Cc1ccc2cc(C(c3nnnn3C3CCCC3)N(Cc3ccccc3)Cc3ccco3)c(=O)[nH]c2c1 (stereo unspecified) | i | i | i | i | nt
CCn1c(=O)c([N+](=O)[O-])c(N2CCN(Cc3ccc4c(c3)OCO4)CC2)c2ccccc21 | -64.0 | 11.2µM | ? | i | 31.6µM
Cc1ccc(S(=O)(=O)N2CCCCC2)cc1NC(=O)CNC(C)c1ccc(Cl)c(Cl)c1 (stereo unspecified) | i | 8.91µM | nt | nt | i
Cc1ccc(S(=O)(=O)N2CCCCC2)cc1NC(=O)Cn1cnnn1 | i | i | nt | nt | i
CN1CCCCC(NC(=O)c2ccc(F)cc2)C1=O (stereo unspecified) | i | nt | nt | nt | nt
CC(C)(C)c1ccc(C(=O)C[n+]2ccccc2Cl)cc1 | nt | nt | i | i | nt
Cc1ccc(C)c(N(CC(=O)NC2CCCC2)C(=O)c2oc(C(C)(C)C)cc2C)c1 | -67.5 | ? | i | i | nt
SMILES | HCMV antiviral | HCV inhibitor | VACV Venus inh | VACV mCherry inh | FMDV inh
Cc1cc(C)c(C(=O)NC2CCCc3c2cnn3-c2cccc(C)c2C)o1 (stereo unspecified) | -74.3 | ? | i | i | i
Ic1ccc(Nc2nc(NCCN3CCOCC3)nc(N3CCOCC3)n2)cc1 | nt | nt | i | ? | nt
CCCCc1nc(NCCNC(=O)c2ccccc2)c(C#N)c2c1CSC(C)(C)C2 | -103.9 | ? | ? | nt | ?
O=C(COc1ccc([N+](=O)[O-])cc1)N1CCN(c2nnc(-c3ccccc3)c3ccccc23)CC1 | i | 13µM | nt | nt | ?
CCN(C[C@H]1N[C@@](Cc2ccccc2)(C(=O)OC)[C@H]2C(=O)N(Cc3ccccc3)C(=O)[C@@H]12)C(=O)Nc1ccc(C(F)(F)F)cc1 | ? | 13µM | ? | ? | i
C#CCn1cc(/C=C2\NC(=O)NC2=O)c2ccccc21 | i | i | i | 4.5µM | i
CCCCNC(=O)c1ccc2c(=O)n(CCCOCC)c(=S)[nH]c2c1 | i | i | nt | nt | i
Cc1ccc(/C=N/Nc2ncc(Cl)cc2Cl)s1 | -63.7 | ? | i | i | i
CC1(C)Oc2cc3oc(-c4cc(O)cc(O)c4)cc3cc2CC1O (stereo unspecified) | i | i | i | i | 11µM
O=C(NCc1ccc(Cl)cc1)C1CCN(C(=O)Cc2ccccc2)CC1 | -68 | i | i | i | i
O=C(Nc1nnc(C(F)(F)F)s1)c1ccc(Br)s1 | ? | ? | ? | 10µM | i
Cc1ccc(S(=O)(=O)N2CCN(c3nc(-c4cccs4)nc4cccnc34)CC2)cc1 | nt | nt | i | i | nt
CN(C)S(=O)(=O)Oc1ccsc1C(=O)Nc1ccccc1Cl | i | ? | nt | nt | i
Cc1cccc(Nc2nc(N)c([N+](=O)[O-])c(N3CCCC(C)C3)n2)c1 (stereo unspecified) | -77 | ? | 10µM | 13µM | 22µM
COc1ccc(N(CC(=O)N2CCN(c3ccc(F)cc3)CC2)S(=O)(=O)c2c(C)noc2C)cc1 | i | i | i | i | i
COc1ccc(-c2noc(-c3ccc(NC4CCCC4)c([N+](=O)[O-])c3)n2)cc1OC | i | nt | i | i | i
CCCCn1c(-c2csc3c2CCC(C)C3)n[nH]c1=S (stereo unspecified) | -60.9 | ? | nt | nt | i
O=C(N/N=C/c1ccc([N+](=O)[O-])o1)c1cc(-c2ccc(-c3ccccc3)cc2)nc2ccccc12 | -99 | i | i | ? | ?
OCc1cnc(SCc2ccccc2)n1Cc1ccccc1 | -64 | i | i | i | i
CC(=O)OC(/C(O)=C(\C#N)c1nc2ccccc2[nH]1)c1ccccc1 (stereo unspecified) | -96 | i | i | ? | nt
O=C(CNCc1ccc(Cl)cc1)Nc1cc(S(=O)(=O)N2CCCC2)ccc1Cl | i | 7.9µM | i | i | ?
c1ccc(Nc2nnc(-c3ccc4c(c3)OCO4)o2)cc1 | i | nt | nt | nt | nt
Cc1ccc2nc(-c3ccccn3)c(Nc3ccccc3C)n2c1 | -100 | 5µM | ? | 6.3µM | ?
CC(=O)N1c2ccc(S(=O)(=O)N3CCC(C(=O)N4CCN(c5ccccc5F)CC4)CC3)cc2CC1C (stereo unspecified) | i | ? | i | i | ?
Cc1ccc(Cn2ccc(NC(=O)CCSc3nc(-c4ccco4)cc(C(F)(F)F)n3)n2)cc1 | i | 11.2µM | ? | nt | ?
SMILES | HCMV antiviral | HCV inhibitor | VACV Venus inh | VACV mCherry inh | FMDV inh
CCC1CN(Cc2ccc(COC)o2)Cc2cc(OC)ccc2O1 (stereo unspecified) | nt | nt | i | i | i
CCN(CC)S(=O)(=O)c1ccc(N2CCOCC2)c(NC(=O)COc2ccc(Cl)cc2)c1 | ? | 10µM | nt | nt | i
COc1cc(N=Nc2ccc(C)cc2S(N)(=O)=O)c(C)cc1N | i | 25µM | i | ? | i
CC(C)Oc1ccc(CN2CCC2(C)C(=O)Nc2cccc3cccnc23)cc1 (stereo unspecified) | -78 | nt | i | i | i
O=C1NC(=O)C(=Cc2ccc(Sc3ccccc3)o2)C(=O)N1 | i | i | i[7.34 µM] | i[7.34 µM] | 22µM
Cn1c(=O)c([N+](=O)[O-])c(N2CCSCC2)c2ccccc21 | ? | ? | i | ? | ?
c1ccc2c(OCCCCN3CCOCC3)cccc2c1 | i | i | i | i | i
O=C(NCCCc1ccccc1)c1cccc(NC(=O)C2CCC2)c1 | i | ? | i | i | i
COc1ccc([C@H]2CC(=O)C=C(c3cccc4c3Oc3ccccc3S4)C2)cc1OC | i | 12.6µM | ? | ? | ?
C[C@@H]1CN([C@@H](C)CO)C(=O)CCCn2cc(nn2)CO[C@H]1CN(C)C(=O)Cc1ccccc1 | i | nt | nt | nt | nt
O=C(Nc1ccc2c(c1)OCO2)c1cnn2c(C(F)(F)F)cc(-c3ccco3)nc12 | i | ? | i | nt | i
Cc1cc(Br)ccc1NC(=O)CNC(=O)Cn1ncc(Cl)c(Cl)c1=O | -100.9 | 2.24µM | i | i | 6.31µM
COc1ccccc1Nc1c2c(nc3ccc(NC(=O)c4cccc(F)c4)cc13)CCCC2 | -107 | nt | ? | 11µM | 32µM
CCn1c(-c2ccccc2F)nc2cc(C(=O)NCC3CCOCC3)cc(NC(C)=O)c21 | nt | nt | i | i | i

Screens: PubChem BioAssay, National Center for Advancing Translational Sciences (NCATS)
